Data from PubChem BioAssay (NCI).
Compounds without any hit were thinned out: in the full panel of roughly 79,000, 15% have a hit. Unmarked numbers belong to inactive results. Active and inactive are the calls of the source. No stated cut-off is given here; in the data, active means growth inhibition above about 70%; inactive means the rest.

Assays:
[1] = NCI Yeast Anticancer Drug Screen. Data for the rad50 strain (AID 155);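 further: 0% = growth of vehicle-only cultures of the same strain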; conditions: S. cerevisiae rad50 strain growth inhibition, stronger effect = higher value
How it was run: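 Readout: growth inhibition relative to vehicle-treated cultures. Compound exposure was carried out in a genetically defined yeast strain deficient in DNA damage repair.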

[2] = NCI Yeast Anticancer Drug Screen. Data for the mec2-1 strain (AID 157); conditions: S. cerevisiae mec2-1 strain, stronger effect = higher value
How it was run: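 mec2-1 yeast strain, carrying an alteration in DNA damage repair or cell cycle control, was exposed to compounds; growth inhibition was measured relative to vehicle-treated controls.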

[3] = NCI Yeast Anticancer Drug Screen. Data for the sgs1 mgt1 strain (AID 161);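 further: 0% = growth of cultures given vehicle only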; conditions: S. cerevisiae sgs1 mgt1 strain, stronger effect = higher value
How it was run: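 Compounds are added to genetically altered yeast, and growth is compared with cultures given vehicle alone to give percent inhibition.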

[4] = NCI Yeast Anticancer Drug Screen. Data for the cln2 rad14 strain (AID 165);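 further: 0% = growth equal to vehicle treated cultures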; conditions: S. cerevisiae cln2 rad14 strain, stronger effect = higher value
How it was run: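 Yeast carrying cln2 and rad14 alterations (cell cycle control and DNA damage repair) were exposed to compounds. Growth inhibition was measured against vehicle-treated controls.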

[5] = NCI Yeast Anticancer Drug Screen. Data for the bub3 strain (AID 167); conditions: S. cerevisiae bub3 mutant strain, stronger effect = higher value
How it was run: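 Readout: yeast growth inhibition, expressed relative to vehicle-only wells. The test organism is a mutant strain from a panel with lesions in DNA repair or checkpoint genes.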

[6] = NCI Yeast Anticancer Drug Screen. Data for the mlh1 rad18 strain (AID 175); conditions: S. cerevisiae mlh1 rad18 strain growth inhibition, stronger effect = higher value
How it was run: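 Growth inhibition of the yeast strain was measured after compound exposure and expressed relative to vehicle-treated controls. The strain carries defined defects in DNA damage repair.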

[7] = at 5.0 µM (retest, dose inferred, filed as 0.5)
[8] = at 50.0 µM (retest, dose inferred, filed as 5.0)

Row | Structure (SMILES) | growth inhibition [1, 7] | growth inhibition [1, 8] | growth inhibition ([1]; at 50.0 µM) | growth inhibition [2, 7] | growth inhibition [2, 8] | growth inhibition ([2]; at 50.0 µM) | growth inhibition [3, 7] | growth inhibition [3, 8] | growth inhibition ([3]; at 50.0 µM) | growth inhibition [4, 7] | growth inhibition [4, 8] | growth inhibition ([4]; at 50.0 µM) | growth inhibition [5, 7] | growth inhibition [5, 8] | growth inhibition ([5]; at 50.0 µM) | growth inhibition [6, 7] | growth inhibition [6, 8] | growth inhibition ([6]; at 50.0 µM)
1 | CC1CCC(C(C)C2C(O)CC3C4CC=C5CC(O)CCC5(C)C4CCC32C)NC1 (configuration not stated) | -23% | 81% (active) | 66.8% | 1% | 18% | 25.1% | 12% | 96% (active) | 88.5% (active) | 3% | 23% | 23.8% | -1% | 70% (active) | 10.9% | 10% | 54% | 57.5%
2 | Nc1nccc(NCCCCCCNc2ccnc(N)n2)n1 | 16% | 41% | 43.2% | 13% | 19% | 41.6% | 8% | 36% | 80% (active) | 17% | 21% | 52% | 9% | 33% | 48% | 17% | 60% | 57.2%
3 | COC1/C=C/OC2(C)Oc3c(C)c(O)c4c(c3C2=O)C(=O)C=C(NC(=O)/C(C)=C\C=C\C(C)C(OC=O)C(C)C(O)C(C)C(OC(C)=O)C1C)C4=O (configuration not stated) | -15% | -4% | 47% | 1% | 3% | 53.5% | -12% | 29% | 52.5% | -5% | 3% | 79% (active) | -8% | 5% | 49.6% | 11% | 27% | 55.7%
4 | CCOc1cc(/C=N/NC(=S)NC23CC4CC(CC(C4)C2)C3)ccc1O | -3% | 11% | 40.6% | -5% | 30% | 40.5% | 0% | 61% | 41.3% | 49% | 16% | 45.1% | -7% | -100% | 9.55% | 1% | 29% | 47.6%
5 | NC1=CC(=O)c2ccccc2C1=O | 18% | 84% (active) | 94.5% (active) | 1% | 48% | 62.3% | 26% | 57% | 85.2% (active) | 9% | 33% | -1.65% | 42% | 93% (active) | 93.8% (active) | 31% | 84% (active) | 95.5% (active)
6 | O=C(CN(Cc1ccccc1)Cc1ccccc1)c1ccccc1 | -2% | 31% | 19.6% | 1% | 34% | -1.8% | -2% | 33% | 16.9% | 3% | 45% | 1.75% | 4% | 89% (active) | 79.7% (active) | -1% | 57% | 15.4%
7 | CN(C)c1nc(N(C)C)oc(=[N+](C)C)n1 | -2% | -13% | 9.7% | 3% | -8% | 9.35% | 0% | -9% | 7.8% | 3% | 1% | 57.3% | 3% | 15% | -7.45% | 1% | -13% | 30.4%
8 | C/C(=N/Nc1ccccc1)C(=O)O | 18% | 97% (active) | 97.8% (active) | 6% | 88% (active) | 97.8% (active) | 11% | 50% | 97.7% (active) | 8% | 96% (active) | 98% (active) | 6% | 96% (active) | 97.4% (active) | 28% | 98% (active) | 97.2% (active)
9 | COc1cc(N=Nc2cccc(S(N)(=O)=O)c2)c2ccccc2c1N | -6% | 98% (active) | 95.3% (active) | -2% | 99% (active) | 97.7% (active) | 2% | 99% (active) | 97.4% (active) | 34% | 98% (active) | 95.5% (active) | -5% | 99% (active) | 94.4% (active) | 5% | 98% (active) | 95.8% (active)
10 | Cc1nc2c(=O)[nH]c3ccc(Cl)cc3c2o1 | 3% | 60% | 42.5% | 3% | 59% | 38.1% | 9% | 90% (active) | 40.7% | 7% | 12% | 77.3% (active) | 6% | 75% (active) | 60.2% | 8% | 89% (active) | 46.2%
11 | COc1ccc(-n2c(=O)c3[nH]c(=S)[nH]c3n(-c3ccc(OC)cc3)c2=S)cc1 | 21% | 25% | 25.5% | 1% | 16% | 44% | 7% | 23% | -47.7% | 3% | 25% | -1% | -44% | 13% | -41.8% | 14% | 19% | -29.9%
12 | COc1cc(C(c2cc3c(cc2O)OCO3)N2CCOCC2)cc(OC)c1OC (configuration not stated) | 0% | 23% | 35.5% | -23% | 13% | 67.7% | -3% | 28% | 17% | 4% | 8% | 20.6% | 2% | 11% | 7.1% | -4% | 21% | 19%
13 | CCC[CH2][Sn]([CH2]CCC)([O]C(=O)c1cc(F)cc(F)c1)[O]C(=O)c1cc(F)cc(F)c1 | 54% | 54% | 22.4% | 26% | 26% | 52.4% | 65% | 65% | 16.4% | 18% | 18% | 36.2% | 21% | 21% | 67.7% | 21% | 21% | 68.1%
14 | CCOC(=O)c1c(C)[nH]c(C(c2ccccc2)c2[nH]c(C)c(C(=O)OCC)c2C)c1C | -2% | 65% | 44% | -4% | 64% | 43.4% | 7% | 69% | 66.5% | 0% | 86% (active) | 75.2% (active) | -5% | 80% (active) | 46.2% | 5% | 74% (active) | 48.8%
15 | CC(=O)C(=Cc1ccc(C=C(C(C)=O)C(C)=O)cc1)C(C)=O | -1% | 30% | 45% | 5% | 40% | 58.5% | 11% | 61% | 58.5% | 11% | 8% | 46.4% | -5% | 30% | 4.7% | 22% | 91% (active) | 94.7% (active)
16 | CN(C)CCC(/C=C/c1ccccc1)=N\Nc1c(F)c(F)c(F)c(F)c1F | -2% | 8% | 58% | -2% | 1% | 8.9% | 2% | -8% | 35.4% | -3% | 6% | -3.55% | 1% | -14% | 40% | -4% | -2% | 86.8% (active)
17 | Cc1cccc2c1C1OC(=O)C3CCC=C2C31 (configuration not stated) | -146% | -134% | 30.4% | -49% | -55% | 53.9% | -56% | -58% | 12.8% | -45% | -39% | 64.9% | -41% | -52% | 28.1% | -107% | -101% | 41.8%
18 | O=C(N/C(=C\c1ccccc1Cl)c1nc2ccccc2s1)c1ccccc1 | 20% | 99% (active) | 99% (active) | 13% | 99% (active) | 99.2% (active) | 54% | 99% (active) | 99.2% (active) | 11% | 99% (active) | 99% (active) | 30% | 99% (active) | 98.8% (active) | 20% | 99% (active) | 99.1% (active)
19 | O=C(O)CSc1nc(-c2ccccc2)c(-c2ccccc2)n1-c1ccccn1 | 1% | 5% | 76.2% (active) | -6% | -10% | 40.5% | -12% | 4% | 82.8% (active) | 18% | 4% | 61.8% | -13% | -9% | 47.4% | 8% | 6% | 11.2%
